# Test results: PMC7862700, “An all-to-all approach to the identification of sequence-specific readers for epigenetic DNA modifications on cytosine”
# Assays:
# Assay in all cases: DAPPL (digital affinity profiling via proximity ligation, sequencing); 10 mM Tris-HCl pH 7.5, 50 mM NaCl, 1 mM DTT, 4% glycerol, room temperature, 30 min; GST-TFs on glutathione beads, 16-mer random dsDNA library, 0.1% formaldehyde crosslink after washing; high values mean tight binding
# [1] = biological target: T1, FLI1 (Homo sapiens, UniProt Q01543 1-452); conditions: protein: recombinant; tags: N-terminal GST; dsDNA, one strand shown
# T1 sequence: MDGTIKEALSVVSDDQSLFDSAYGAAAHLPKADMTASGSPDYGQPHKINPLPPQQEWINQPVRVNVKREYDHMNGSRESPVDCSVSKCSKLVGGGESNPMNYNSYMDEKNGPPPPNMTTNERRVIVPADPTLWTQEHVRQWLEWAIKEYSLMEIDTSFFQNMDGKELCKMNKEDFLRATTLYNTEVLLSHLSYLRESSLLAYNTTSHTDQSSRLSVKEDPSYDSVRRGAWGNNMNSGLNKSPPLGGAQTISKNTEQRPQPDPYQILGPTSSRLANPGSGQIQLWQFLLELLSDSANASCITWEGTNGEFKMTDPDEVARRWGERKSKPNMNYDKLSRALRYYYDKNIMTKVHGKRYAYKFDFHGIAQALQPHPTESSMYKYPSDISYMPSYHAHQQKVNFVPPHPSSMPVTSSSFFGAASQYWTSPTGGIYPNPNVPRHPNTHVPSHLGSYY
# Procedure, shortened: (§1)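 Binding signal is given per hexamer as its read frequency for a factor divided by its frequency in the tag-only sample. GST-fused human transcription factors were expressed in yeast, captured on glutathione beads, barcoded with DNA and pooled with that sample, then incubated with 200 nmole of a 16-mer random double-stranded DNA library in Tris/NaCl/DTT/glycerol buffer for 30 min at room temperature. The pools were then washed, crosslinked, proximity-ligated, amplified by PCR and sequenced on an Illumina NextSeq500.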
# [2] = biological target: T2, ELK1 (Homo sapiens, UniProt P19419 1-428); conditions: protein: recombinant; tags: N-terminal GST; dsDNA, one strand shown
# T2 sequence: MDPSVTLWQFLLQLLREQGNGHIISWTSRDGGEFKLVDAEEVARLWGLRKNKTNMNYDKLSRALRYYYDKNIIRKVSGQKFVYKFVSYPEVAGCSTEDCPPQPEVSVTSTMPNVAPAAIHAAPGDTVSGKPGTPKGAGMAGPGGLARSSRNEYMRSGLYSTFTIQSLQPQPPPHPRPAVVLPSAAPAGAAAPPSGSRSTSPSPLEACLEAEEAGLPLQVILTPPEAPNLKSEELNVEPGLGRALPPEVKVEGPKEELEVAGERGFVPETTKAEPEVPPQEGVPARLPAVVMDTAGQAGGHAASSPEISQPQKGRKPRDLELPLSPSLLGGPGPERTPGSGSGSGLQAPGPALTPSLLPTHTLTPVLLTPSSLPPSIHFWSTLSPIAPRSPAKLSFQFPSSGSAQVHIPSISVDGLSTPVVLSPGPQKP
# Procedure, shortened: as §1
# [3] = biological target: T3, GABPA (Homo sapiens, UniProt Q06546 1-454); conditions: protein: recombinant; tags: N-terminal GST; dsDNA, one strand shown
# T3 sequence: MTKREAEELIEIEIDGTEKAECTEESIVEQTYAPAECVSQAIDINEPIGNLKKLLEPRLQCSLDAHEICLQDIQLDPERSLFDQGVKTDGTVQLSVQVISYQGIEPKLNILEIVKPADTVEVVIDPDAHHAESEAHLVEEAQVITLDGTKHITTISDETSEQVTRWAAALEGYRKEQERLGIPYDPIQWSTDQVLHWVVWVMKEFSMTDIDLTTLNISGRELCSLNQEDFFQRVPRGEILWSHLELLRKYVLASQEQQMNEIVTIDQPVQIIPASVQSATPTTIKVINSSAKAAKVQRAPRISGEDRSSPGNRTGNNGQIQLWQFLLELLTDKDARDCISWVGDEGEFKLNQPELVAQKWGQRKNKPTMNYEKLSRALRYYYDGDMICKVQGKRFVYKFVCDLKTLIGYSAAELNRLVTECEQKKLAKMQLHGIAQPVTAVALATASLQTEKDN
# Procedure, shortened: as §1
# [4] = biological target: T4, ERG (Homo sapiens, UniProt P11308 1-479); conditions: protein: recombinant; tags: N-terminal GST; dsDNA, one strand shown
# T4 sequence: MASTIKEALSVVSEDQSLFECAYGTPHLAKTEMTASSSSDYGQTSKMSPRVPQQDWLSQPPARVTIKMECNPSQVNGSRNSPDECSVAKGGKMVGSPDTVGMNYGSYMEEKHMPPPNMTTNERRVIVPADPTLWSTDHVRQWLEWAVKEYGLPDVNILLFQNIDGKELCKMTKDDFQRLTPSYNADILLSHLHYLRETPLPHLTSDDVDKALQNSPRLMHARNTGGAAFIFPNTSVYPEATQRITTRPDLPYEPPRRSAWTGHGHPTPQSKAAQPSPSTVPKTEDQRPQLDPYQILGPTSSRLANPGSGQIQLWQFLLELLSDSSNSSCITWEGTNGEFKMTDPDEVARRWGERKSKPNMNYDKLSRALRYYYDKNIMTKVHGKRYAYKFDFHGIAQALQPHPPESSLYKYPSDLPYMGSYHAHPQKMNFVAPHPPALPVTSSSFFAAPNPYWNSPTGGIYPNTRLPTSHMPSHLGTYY
# Procedure, shortened: as §1
# [5] = biological target: ELF1 (Homo sapiens, UniProt P32519 1-619); conditions: protein: recombinant; tags: N-terminal GST; dsDNA, one strand shown
# ELF1, sequence (P32519 whole entry): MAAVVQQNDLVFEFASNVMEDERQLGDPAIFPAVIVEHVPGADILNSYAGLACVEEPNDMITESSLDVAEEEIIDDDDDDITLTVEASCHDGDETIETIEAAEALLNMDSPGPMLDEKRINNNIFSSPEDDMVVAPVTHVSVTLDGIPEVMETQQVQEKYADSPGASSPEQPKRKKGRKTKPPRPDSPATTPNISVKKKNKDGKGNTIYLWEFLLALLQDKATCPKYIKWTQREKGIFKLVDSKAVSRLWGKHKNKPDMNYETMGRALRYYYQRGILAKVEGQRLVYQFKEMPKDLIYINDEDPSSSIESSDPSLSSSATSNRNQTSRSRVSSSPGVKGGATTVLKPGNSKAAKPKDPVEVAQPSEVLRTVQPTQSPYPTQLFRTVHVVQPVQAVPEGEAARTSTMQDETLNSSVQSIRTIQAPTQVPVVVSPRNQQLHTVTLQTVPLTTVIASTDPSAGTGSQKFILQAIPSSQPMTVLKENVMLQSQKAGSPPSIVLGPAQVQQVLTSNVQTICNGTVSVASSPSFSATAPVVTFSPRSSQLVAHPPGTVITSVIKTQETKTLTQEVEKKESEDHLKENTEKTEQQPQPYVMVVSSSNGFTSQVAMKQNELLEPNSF
# Procedure, shortened: as §1
# [6] = biological target: T5, EHF (Homo sapiens, UniProt Q9NZC4 1-300); conditions: protein: recombinant; tags: N-terminal GST; dsDNA, one strand shown
# T5 sequence: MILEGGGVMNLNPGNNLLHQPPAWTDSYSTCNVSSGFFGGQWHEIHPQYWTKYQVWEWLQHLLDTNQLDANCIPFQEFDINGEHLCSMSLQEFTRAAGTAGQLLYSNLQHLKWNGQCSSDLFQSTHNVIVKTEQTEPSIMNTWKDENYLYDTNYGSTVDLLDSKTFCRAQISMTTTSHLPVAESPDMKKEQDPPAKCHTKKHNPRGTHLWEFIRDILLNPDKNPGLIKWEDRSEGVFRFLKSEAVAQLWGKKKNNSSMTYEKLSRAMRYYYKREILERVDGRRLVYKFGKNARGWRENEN
# Procedure, shortened: as §1
# [7] = biological target: SPI1 (Homo sapiens, UniProt P17947 1-270); conditions: protein: recombinant; tags: N-terminal GST; dsDNA, one strand shown
# Procedure, shortened: as §1
# [8] = biological target: SPIB (Homo sapiens, UniProt Q01892 1-262); conditions: protein: recombinant; tags: N-terminal GST; dsDNA, one strand shown
# SPIB, sequence (Q01892 whole entry): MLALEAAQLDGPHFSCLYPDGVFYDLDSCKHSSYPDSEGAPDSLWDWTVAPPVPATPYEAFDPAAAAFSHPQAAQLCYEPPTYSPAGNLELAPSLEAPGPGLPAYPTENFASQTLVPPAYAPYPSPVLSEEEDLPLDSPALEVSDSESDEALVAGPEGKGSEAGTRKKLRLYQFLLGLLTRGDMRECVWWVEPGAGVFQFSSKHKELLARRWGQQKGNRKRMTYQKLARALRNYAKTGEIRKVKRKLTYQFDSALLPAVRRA
# Procedure, shortened: as §1
# [9] = biological target: T6, ELK3 (Homo sapiens, UniProt P41970 1-407); conditions: protein: recombinant; tags: N-terminal GST; dsDNA, one strand shown
# T6 sequence: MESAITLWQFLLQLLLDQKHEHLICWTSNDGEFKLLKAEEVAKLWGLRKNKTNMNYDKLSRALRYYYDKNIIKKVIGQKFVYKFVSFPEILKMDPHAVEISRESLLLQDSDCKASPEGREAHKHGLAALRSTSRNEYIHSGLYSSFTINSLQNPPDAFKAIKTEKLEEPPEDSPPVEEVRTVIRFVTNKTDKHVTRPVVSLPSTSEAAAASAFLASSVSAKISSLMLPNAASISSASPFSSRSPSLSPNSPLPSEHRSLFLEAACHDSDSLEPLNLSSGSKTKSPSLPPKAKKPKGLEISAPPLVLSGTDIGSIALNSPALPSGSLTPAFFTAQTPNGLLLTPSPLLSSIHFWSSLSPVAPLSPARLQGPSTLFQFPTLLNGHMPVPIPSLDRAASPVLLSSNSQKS
# Procedure, shortened: as §1
# [10] = biological target: T7, FEV (Homo sapiens, UniProt Q99581 1-238); conditions: protein: recombinant; tags: N-terminal GST; dsDNA, one strand shown
# T7 sequence: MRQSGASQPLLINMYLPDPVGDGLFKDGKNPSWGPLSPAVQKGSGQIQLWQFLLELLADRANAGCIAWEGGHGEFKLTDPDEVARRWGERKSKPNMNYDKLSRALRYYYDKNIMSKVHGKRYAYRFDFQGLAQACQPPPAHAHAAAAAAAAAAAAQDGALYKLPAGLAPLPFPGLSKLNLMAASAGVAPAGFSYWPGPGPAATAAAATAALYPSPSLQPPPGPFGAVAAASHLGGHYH
# Procedure, shortened: as §1
# [11] = biological target: ETV5 (Homo sapiens, UniProt P41161 1-510); conditions: protein: recombinant; tags: N-terminal GST; dsDNA, one strand shown
# ETV5, sequence (P41161 whole entry): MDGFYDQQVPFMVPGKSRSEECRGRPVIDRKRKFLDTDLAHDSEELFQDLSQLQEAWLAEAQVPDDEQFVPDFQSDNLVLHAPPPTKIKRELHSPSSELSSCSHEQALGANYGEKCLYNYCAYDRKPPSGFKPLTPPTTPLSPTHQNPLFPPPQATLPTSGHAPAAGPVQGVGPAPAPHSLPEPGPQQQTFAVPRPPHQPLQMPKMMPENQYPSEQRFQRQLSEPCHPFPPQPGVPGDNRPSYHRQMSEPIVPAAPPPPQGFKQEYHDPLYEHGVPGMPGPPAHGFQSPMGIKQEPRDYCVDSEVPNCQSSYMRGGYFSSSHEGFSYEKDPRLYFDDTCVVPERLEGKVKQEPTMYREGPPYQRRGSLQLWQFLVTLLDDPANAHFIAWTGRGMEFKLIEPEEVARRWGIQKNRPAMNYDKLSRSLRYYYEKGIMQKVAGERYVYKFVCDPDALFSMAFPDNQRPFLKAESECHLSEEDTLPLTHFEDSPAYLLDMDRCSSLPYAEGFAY
# Procedure, shortened: as §1
# [12] = biological target: HSF1 (Homo sapiens, UniProt Q00613 1-529); conditions: protein: recombinant; tags: N-terminal GST; chain copies: 3; dsDNA, one strand shown
# HSF1, sequence (Q00613 whole entry): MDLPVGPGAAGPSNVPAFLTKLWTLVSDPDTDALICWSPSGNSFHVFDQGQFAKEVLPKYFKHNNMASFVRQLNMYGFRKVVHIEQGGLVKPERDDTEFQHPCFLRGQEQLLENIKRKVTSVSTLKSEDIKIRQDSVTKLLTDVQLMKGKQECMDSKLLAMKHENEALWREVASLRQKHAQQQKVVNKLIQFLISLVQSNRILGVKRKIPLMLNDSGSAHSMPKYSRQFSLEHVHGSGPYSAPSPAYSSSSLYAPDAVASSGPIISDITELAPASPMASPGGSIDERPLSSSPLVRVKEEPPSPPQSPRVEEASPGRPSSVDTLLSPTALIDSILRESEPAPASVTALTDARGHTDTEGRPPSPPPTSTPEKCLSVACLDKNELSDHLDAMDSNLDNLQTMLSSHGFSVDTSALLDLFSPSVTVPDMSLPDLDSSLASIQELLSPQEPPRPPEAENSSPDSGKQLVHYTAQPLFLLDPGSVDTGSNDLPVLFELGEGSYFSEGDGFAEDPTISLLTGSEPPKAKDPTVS
# Procedure, shortened: as §1
# [13] = biological target: T8, SPIC (Homo sapiens, UniProt Q8N5J4 1-248); conditions: protein: recombinant; tags: N-terminal GST; dsDNA, one strand shown
# T8 sequence: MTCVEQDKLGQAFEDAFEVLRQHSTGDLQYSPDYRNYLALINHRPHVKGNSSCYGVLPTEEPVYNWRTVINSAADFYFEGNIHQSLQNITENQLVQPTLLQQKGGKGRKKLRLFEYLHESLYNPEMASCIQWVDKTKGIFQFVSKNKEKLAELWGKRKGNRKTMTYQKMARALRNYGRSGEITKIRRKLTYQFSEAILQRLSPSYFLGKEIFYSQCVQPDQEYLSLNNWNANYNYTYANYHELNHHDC
# Procedure, shortened: as §1
# [14] = biological target: ELF4 (Homo sapiens, UniProt Q99607 1-663); conditions: protein: recombinant; tags: N-terminal GST; dsDNA, one strand shown
# ELF4, sequence (Q99607 whole entry): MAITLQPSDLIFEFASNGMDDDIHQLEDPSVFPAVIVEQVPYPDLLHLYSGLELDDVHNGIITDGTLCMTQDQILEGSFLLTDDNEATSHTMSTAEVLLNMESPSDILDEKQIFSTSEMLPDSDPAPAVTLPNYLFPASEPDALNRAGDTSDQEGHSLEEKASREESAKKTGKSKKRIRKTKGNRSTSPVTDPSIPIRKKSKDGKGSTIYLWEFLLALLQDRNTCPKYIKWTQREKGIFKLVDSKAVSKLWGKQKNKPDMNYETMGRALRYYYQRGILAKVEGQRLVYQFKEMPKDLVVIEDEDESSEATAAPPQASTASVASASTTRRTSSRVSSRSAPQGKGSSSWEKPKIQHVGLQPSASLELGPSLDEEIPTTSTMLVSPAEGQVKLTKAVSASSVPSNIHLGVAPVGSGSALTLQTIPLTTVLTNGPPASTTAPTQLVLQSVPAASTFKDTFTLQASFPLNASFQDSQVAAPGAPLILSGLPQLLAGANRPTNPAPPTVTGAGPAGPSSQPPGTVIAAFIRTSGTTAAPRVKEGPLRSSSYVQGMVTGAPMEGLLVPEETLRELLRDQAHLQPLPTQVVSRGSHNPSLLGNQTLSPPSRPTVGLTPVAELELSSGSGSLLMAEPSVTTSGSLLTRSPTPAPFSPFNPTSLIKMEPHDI
# Procedure, shortened: as §1
# [15] = biological target: T9, ELK4 (Homo sapiens, UniProt P28324-2 1-405); conditions: protein: recombinant; tags: N-terminal GST; dsDNA, one strand shown
# T9 sequence: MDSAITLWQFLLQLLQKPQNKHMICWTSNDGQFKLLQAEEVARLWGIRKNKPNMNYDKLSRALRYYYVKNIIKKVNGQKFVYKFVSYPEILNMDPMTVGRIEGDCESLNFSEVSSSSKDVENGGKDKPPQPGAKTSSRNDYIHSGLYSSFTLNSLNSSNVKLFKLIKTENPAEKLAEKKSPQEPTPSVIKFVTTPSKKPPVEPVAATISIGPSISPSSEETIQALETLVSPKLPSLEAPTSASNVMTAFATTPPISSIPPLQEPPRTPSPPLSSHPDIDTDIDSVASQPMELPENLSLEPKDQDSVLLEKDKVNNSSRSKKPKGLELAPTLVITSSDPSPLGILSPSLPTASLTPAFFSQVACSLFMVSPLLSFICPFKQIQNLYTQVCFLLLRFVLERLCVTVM
# Procedure, shortened: as §1
# [16] = biological target: T10, ETV2 (Homo sapiens, UniProt O00321 1-342); conditions: protein: recombinant; tags: N-terminal GST; dsDNA, one strand shown
# T10 sequence: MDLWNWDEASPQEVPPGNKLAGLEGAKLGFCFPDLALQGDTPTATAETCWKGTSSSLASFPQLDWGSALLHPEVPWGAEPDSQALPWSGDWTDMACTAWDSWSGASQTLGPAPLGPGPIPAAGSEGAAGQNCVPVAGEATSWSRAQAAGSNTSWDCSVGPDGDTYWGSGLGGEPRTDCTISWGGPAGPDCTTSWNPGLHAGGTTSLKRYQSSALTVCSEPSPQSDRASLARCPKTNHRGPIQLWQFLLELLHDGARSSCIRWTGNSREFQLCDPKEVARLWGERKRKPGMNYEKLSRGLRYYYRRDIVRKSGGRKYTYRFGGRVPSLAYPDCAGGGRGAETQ
# Procedure, shortened: as §1
# [17] = biological target: T11, ELF3 (Homo sapiens, UniProt P78545 1-371); conditions: protein: recombinant; tags: N-terminal GST; dsDNA, one strand shown
# T11 sequence: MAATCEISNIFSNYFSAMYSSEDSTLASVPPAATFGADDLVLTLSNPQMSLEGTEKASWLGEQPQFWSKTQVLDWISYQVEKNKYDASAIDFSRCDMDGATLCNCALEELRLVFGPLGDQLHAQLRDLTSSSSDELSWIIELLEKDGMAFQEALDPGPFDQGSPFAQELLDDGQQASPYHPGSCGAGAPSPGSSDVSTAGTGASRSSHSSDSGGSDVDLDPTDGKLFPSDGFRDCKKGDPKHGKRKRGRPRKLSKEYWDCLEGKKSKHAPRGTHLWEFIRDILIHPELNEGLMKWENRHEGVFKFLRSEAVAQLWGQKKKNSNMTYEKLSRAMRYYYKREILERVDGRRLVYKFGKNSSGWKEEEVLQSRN
# Procedure, shortened: as §1
# [18] = biological target: CRX (Homo sapiens, UniProt O43186 1-299); conditions: protein: recombinant; tags: N-terminal GST; dsDNA, one strand shown
# CRX, sequence (O43186 whole entry): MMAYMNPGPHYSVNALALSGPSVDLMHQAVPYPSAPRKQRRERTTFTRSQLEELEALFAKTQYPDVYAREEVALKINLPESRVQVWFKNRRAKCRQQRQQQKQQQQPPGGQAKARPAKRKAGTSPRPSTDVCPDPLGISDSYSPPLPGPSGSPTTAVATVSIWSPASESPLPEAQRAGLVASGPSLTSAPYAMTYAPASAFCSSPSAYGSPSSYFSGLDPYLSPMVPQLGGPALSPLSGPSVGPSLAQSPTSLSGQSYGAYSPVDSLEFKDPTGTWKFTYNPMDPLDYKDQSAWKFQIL
# Procedure, shortened: as §1
# [19] = biological target: ETV1 (Homo sapiens, UniProt P50549 1-477); conditions: protein: recombinant; tags: N-terminal GST; dsDNA, one strand shown
# ETV1, sequence (P50549 whole entry): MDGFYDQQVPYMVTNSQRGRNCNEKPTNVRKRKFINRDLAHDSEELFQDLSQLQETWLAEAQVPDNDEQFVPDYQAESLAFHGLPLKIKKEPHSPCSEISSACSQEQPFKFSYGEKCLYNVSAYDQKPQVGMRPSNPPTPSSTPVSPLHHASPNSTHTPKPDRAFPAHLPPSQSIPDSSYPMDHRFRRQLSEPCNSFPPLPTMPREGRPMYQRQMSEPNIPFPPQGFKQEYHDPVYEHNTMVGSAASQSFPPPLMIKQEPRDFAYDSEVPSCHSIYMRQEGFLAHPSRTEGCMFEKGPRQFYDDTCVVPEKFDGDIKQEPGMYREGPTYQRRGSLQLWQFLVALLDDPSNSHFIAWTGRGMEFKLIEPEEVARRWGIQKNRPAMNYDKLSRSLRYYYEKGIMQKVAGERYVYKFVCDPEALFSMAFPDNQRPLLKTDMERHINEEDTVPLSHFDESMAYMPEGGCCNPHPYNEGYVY
# Procedure, shortened: as §1
sequence,measurement,setting,value
ACTCAA,binding signal,[1],"1.19 fold enrichment (6-mer frequency, TF over GST control)"
same,binding signal,[2],"1.23 fold enrichment (6-mer frequency, TF over GST control)"
same,binding signal,[3],"1.22 fold enrichment (6-mer frequency, TF over GST control)"
same,binding signal,[4],"1.21 fold enrichment (6-mer frequency, TF over GST control)"
same,binding signal,[5],"1.22 fold enrichment (6-mer frequency, TF over GST control)"
same,binding signal,[6],"1.18 fold enrichment (6-mer frequency, TF over GST control)"
same,binding signal,[7],"1.24 fold enrichment (6-mer frequency, TF over GST control)"
same,binding signal,[8],"1.23 fold enrichment (6-mer frequency, TF over GST control)"
same,binding signal,[9],"1.31 fold enrichment (6-mer frequency, TF over GST control)"
same,binding signal,[10],"1.23 fold enrichment (6-mer frequency, TF over GST control)"
same,binding signal,[11],"1.16 fold enrichment (6-mer frequency, TF over GST control)"
same,binding signal,[12],"1.07 fold enrichment (6-mer frequency, TF over GST control)"
same,binding signal,[13],"1.17 fold enrichment (6-mer frequency, TF over GST control)"
same,binding signal,[14],"1.16 fold enrichment (6-mer frequency, TF over GST control)"
same,binding signal,[15],"1.18 fold enrichment (6-mer frequency, TF over GST control)"
same,binding signal,[16],"1.15 fold enrichment (6-mer frequency, TF over GST control)"
same,binding signal,[17],"1.12 fold enrichment (6-mer frequency, TF over GST control)"
same,binding signal,[18],"1.12 fold enrichment (6-mer frequency, TF over GST control)"
same,binding signal,[19],"1.15 fold enrichment (6-mer frequency, TF over GST control)"
